# Where a name gives a salt, the structure may show the parent alone.
# How the values were obtained:
# Conditions in all cases: compound concentration in added solution (µM; 5 µl added to 20 µl cells): 10; 18 h
# A431 [1] = assay: LBPA endosome anti-LBPA integrated intensity (sum per cell), Z-score; higher = more LBPA staining
# Outline: (§1)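 In duplicate 384-well imaging plates, 3,500 HeLa MZ or A431 cells in 20 µl per well were seeded onto 5 µl of 10 µM compound solution. The cells were incubated for 18 h, fixed in 4% PFA and stained with 6C4 anti-LBPA antibody, filipin, propidium iodide and CellTracker green before four 20× images were acquired per well. Values are AcuityXpress-normalised Z-scores of per-cell integrated LBPA or filipin intensity, obtained by MetaXpress segmentation over the whole cell or in LBPA endosomes.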
# HeLa MZ [2] = assay: as above
# Outline: as §1
# A431 [3] = assay: whole-cell filipin (free cholesterol) integrated intensity, Z-score; higher = more cholesterol staining
# Outline: as §1
# HeLa MZ [4] = assay: as above
# Outline: as §1
# A431 [5] = assay: filipin (cholesterol) integrated intensity within LBPA endosomes, Z-score; higher = more cholesterol in LBPA endosomes
# Outline: as §1
# HeLa MZ [6] = assay: as above
# Outline: as §1
Compound,LBPA endosome anti-LBPA integrated intensity (z-score) (A431 [1]),LBPA endosome anti-LBPA integrated intensity (z-score) (HeLa MZ [2]),whole-cell filipin (z-score) (A431 [3]),whole-cell filipin (z-score) (HeLa MZ [4]),filipin (z-score) (A431 [5]),filipin (z-score) (HeLa MZ [6])
CC1(C)NC(=O)N(c2ccc([N+](=O)[O-])c(C(F)(F)F)c2)C1=O [Nilutamide],-0.466,-0.349,-0.373,-0.711,-0.474,-0.472
C[C@@H]1CCC[C@H](C)N1NC(=O)c1ccc(Cl)c(S(N)(=O)=O)c1 [Clopamide],-0.569,-1.24,-0.626,-0.712,-0.503,-0.648
Cc1nc2ccccn2c(=O)c1CCN1CCC(C(=O)c2ccc(F)cc2)CC1 [Pirenperone],1.82,2.56,1.36,1.21,1.54,2.01
CN(C(=O)C(Cl)Cl)c1ccc(OC(=O)c2ccco2)cc1 [Diloxanide furoate],-0.565,-0.529,-0.629,-0.7,-0.498,-0.517
Oc1c(Cl)cc(Cl)c(Cl)c1Cc1c(O)c(Cl)cc(Cl)c1Cl [Hexachlorophene],-0.408,-0.818,-0.203,-0.11,-0.443,-0.32
CC1CC(OC(=O)C(O)c2ccccc2)CC(C)(C)N1C (stereo unspecified) [Eucatropine hydrochloride],-0.612,-0.981,-0.351,-0.392,-0.513,-0.342
CCCCC1C(=O)N(c2ccccc2)N(c2ccccc2)C1=O [Phenylbutazone],-0.242,0.571,-0.047,0.231,-0.314,-0.301
CC(=O)OCC(CCn1cnc2cnc(N)nc21)COC(C)=O [Famciclovir],-0.437,-0.227,-0.465,-0.311,-0.431,-0.386
CC1=C(CC(=O)O)c2cc(F)ccc2/C1=C\c1ccc([S+](C)[O-])cc1 (stereo unspecified) [Sulindac],-0.696,-1.83,-0.98,-1,-0.655,-0.701
CC(C)(C)NC[C@@H](O)COc1cccc2c1CCCC2=O [(+) -Levobunolol hydrochloride],-0.326,1.33,-0.176,-0.0312,-0.353,0.0482
Cc1c(N(C)C)c(=O)n(-c2ccccc2)n1C [Amidopyrine],-0.435,-0.447,-0.729,0.0263,-0.495,-0.518
CN(C)/N=N/c1[nH]cnc1C(N)=O [Dacarbazine],-0.547,-0.605,-0.746,-0.976,-0.487,-0.668
Cc1cc(C)nc(NS(=O)(=O)c2ccc(N)cc2)n1 [Sulfamethazine sodium salt],-0.34,0.511,0.128,-0.158,-0.422,-0.588
Clc1ccc(C(c2ccccc2Cl)C(Cl)Cl)cc1 (stereo unspecified) [Mitotane],-0.586,-1.29,-0.251,-0.167,-0.511,-0.815
COc1cc(C)nc(-n2nc(C)cc2OC)n1 [Epirizole],-0.401,-0.156,-0.543,-1.08,-0.458,-0.525
CN1CCN(C2=Nc3ccccc3Oc3ccc(Cl)cc32)CC1 [Loxapine succinate],0.352,1.12,0.0252,-0.743,0.0734,-0.11

Compound,LBPA endosome anti-LBPA integrated intensity (z-score) (A431 [1]),LBPA endosome anti-LBPA integrated intensity (z-score) (HeLa MZ [2]),whole-cell filipin (z-score) (A431 [3]),whole-cell filipin (z-score) (HeLa MZ [4]),filipin (z-score) (A431 [5]),filipin (z-score) (HeLa MZ [6])
O=c1[nH]c(=O)n([C@H]2C[C@H](O)[C@@H](CO)O2)cc1I [Idoxuridine],-0.506,0.506,-0.368,0.357,-0.479,-0.063
O=C(NC(Cc1cc(=O)[nH]c2ccccc12)C(=O)O)c1ccc(Cl)cc1 (stereo unspecified) [Rebamipide],-0.421,-0.707,-0.0406,0.196,-0.423,-0.367
COc1c2occc2c(OC)c2c(=O)cc(C)oc12 [Khellin],-0.364,-0.599,-0.787,-0.817,-0.439,-0.439
CCOC(=O)OC(C)OC(=O)[C@@H]1N2C(=O)[C@@H](NC(=O)[C@H](N)c3ccccc3)[C@H]2SC1(C)C (stereo partly specified) [Bacampicillin hydrochloride],-0.503,-1.29,-0.749,-0.787,-0.467,-0.528
NS(=O)(=O)c1cc(C(=O)O)c(NCc2ccco2)cc1Cl [Furosemide],-0.539,-0.705,-0.993,-0.823,-0.572,-0.492
CNCCC(Oc1ccccc1OC)c1ccccc1 (stereo unspecified) [Nisoxetine hydrochloride],-0.0713,0.75,0.38,0.302,-0.0689,-0.0239
CN1CCC[C@@H]1CCO[C@](C)(c1ccccc1)c1ccc(Cl)cc1 [Clemastine fumarate],2.28,0.882,0.619,-0.348,2.73,1.84
CC(C)(C)NC(=O)[C@@H]1C[C@@H]2CCCC[C@@H]2CN1C[C@@H](O)[C@H](Cc1ccccc1)NC(=O)[C@H](CC(N)=O)NC(=O)c1ccc2ccccc2n1 [Saquinavir mesylate],0.938,0.684,1.12,0.276,0.903,0.906
Cc1cc(C(C)(C)C)cc(C)c1CC1=NCCN1 [Xylometazoline hydrochloride],-0.127,0.671,0.316,0.463,0.0924,0.303
CCc1c(C)[nH]c2c1C(=O)C(CN1CCOCC1)CC2 (stereo unspecified) [Molindone hydrochloride],-0.564,-0.568,-0.123,-0.707,-0.506,-0.344
CN(Cc1cc(Br)cc(Br)c1N)C1CCCCC1 [Bromhexine hydrochloride],-0.251,-1.52,0.328,-0.199,-0.159,-0.552
COCC(=O)Nc1c(I)c(C(=O)NCC(O)CO)c(I)c(C(=O)N(C)CC(O)CO)c1I (stereo unspecified) [Iopromide],-0.665,-1.68,-0.559,-0.164,-0.527,-0.574
O=C(O)CN(CCN(CC(=O)O)CC(=O)O)CCN(CC(=O)O)CC(=O)O [Pentetic acid],-0.425,-1.12,-0.45,-0.669,-0.443,-0.521
OCCN1CCN(CCCN2c3ccccc3Sc3ccc(C(F)(F)F)cc32)CC1 [Fluphenazine dihydrochloride],2.14,0.746,-0.522,0.27,2.23,3.52
CC12CC3CC(C)(C1)CC(N)(C3)C2 [Memantine Hydrochloride],-0.449,0.231,0.233,0.438,-0.349,-0.0275

# From the supplement of paper PMC6607015
